Source: PubChem (National Center for Advancing Translational Sciences (NCATS))
Six1-Eya2 inh = inhibitors of human Six1/Eya2 interaction; actives 0.56% (n = 360,000); Q15475+O00167; AlphaScreen GST-Six1/His-Eya2 binding, biochemical; hits give low values; activity change, % (test concentration not listed); in the data active = activity change below about -65%; inconclusive = mostly about -30% to -63%
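Homogeneous AlphaScreen proximity assay pairing GST-Six1 with His-tagged Eya2 (added as 5X mix: 250 nM and 500 nM) in 50 mM Tris pH 8.0, 300 mM NaCl, 1 mM TCEP. Glutathione donor and nickel acceptor beads; 1 h, 37 °C, dark.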
BAZ2B block = blocks human BAZ2B; Q9UIF8; AlphaScreen BAZ2B-H3K14Ac peptide displacement; Potency, µM (titrated, usually from 114 µM), usual class: inhibitors; actives 4.4% (n = 360,000); AID 504333; also: nearly all actives have a fitted effect of over 60% in size
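Inhibition is scored as reduced AlphaScreen emission. The BAZ2B/b-H3(5-23)K14Ac complex (50 nM each) in PBS pH 7.4, 0.01% Tween-20 meets compound (up to 110 uM) for 30 min at RT before bead addition.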
CtBP-E1A inh = inhibitors of CtBP/E1A interaction | AlphaScreen GST-E1A/His-CtBP binding, 1536-well; hits give low values | activity change, % (test concentration not listed) | actives 0.49% (n = 340,000) | AID 651724; in the data active = activity change below about -65%; inconclusive = mostly about -30% to -63%
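In 5 uL wells, 23 nL compound meets equimolar GST-E1A and His-CtBP (5X stock 125 nM each) for 2 h, 37 °C. Beads (5X, 50 ug/mL) then 1 h, 37 °C, dark.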
HP1b chromo inh = blocks HP1-beta chromodomain binding to methylated histone tails; P83916; AlphaScreen HP1-beta / biotin-H3K9me3 peptide binding; Potency, µM (series often up to 114 µM), most hits filed as inhibitors; actives 0.56% (n = 390,000); AID 540317; also: nearly all actives have a fitted effect of over 70% in size
Target sequence (P83916 whole entry, looked up): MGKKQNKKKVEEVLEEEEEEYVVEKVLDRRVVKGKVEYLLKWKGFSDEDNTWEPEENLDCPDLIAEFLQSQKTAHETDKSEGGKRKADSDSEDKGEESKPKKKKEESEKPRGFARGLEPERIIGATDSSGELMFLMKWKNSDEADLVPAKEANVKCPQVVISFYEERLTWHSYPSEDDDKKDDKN
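Compound inhibition of the preformed complex between 50 nM HP1-beta and 50 nM biotinylated H3K9me3 peptide was read by AlphaScreen. Buffer was PBS pH 7.4 with 0.01% Tween-20. Incubations ran 30 min at room temperature, with 10 ug/mL donor/acceptor beads.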
G9a inh = inhibitors of human histone lysine methyltransferase G9a; G9a H3K9 monomethylation, AlphaScreen, 2 h; Potency, µM (highest dose often 102 µM), actives largely listed as inhibitors; actives 8.8% (n = 350,000); also: nearly all actives have a fitted effect of over 75% in size
Target sequence (Q96KQ7 913-1193 limits assumed): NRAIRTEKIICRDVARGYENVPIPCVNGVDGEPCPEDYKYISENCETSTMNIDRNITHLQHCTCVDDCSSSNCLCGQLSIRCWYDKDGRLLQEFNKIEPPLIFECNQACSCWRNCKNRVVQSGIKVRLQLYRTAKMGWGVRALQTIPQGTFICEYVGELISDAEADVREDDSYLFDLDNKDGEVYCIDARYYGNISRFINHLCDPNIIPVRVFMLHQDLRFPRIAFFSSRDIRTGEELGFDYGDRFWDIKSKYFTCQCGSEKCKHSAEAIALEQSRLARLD
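AlphaScreen detection with an anti-monomethyl H3K9 antibody quantified product after a 2 h room-temperature reaction containing 500 nM biotinylated H3K9 peptide, 20 µM SAM and 20 nM enzyme, which had been preincubated 15 min with compound.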
JMJD2A Tudor inh = blocks the human JMJD2A Tudor domain | O75164 | AlphaScreen JMJD2A-Tudor / H3K4me3 peptide binding | actives 4.4% (n = 390,000) | Potency, µM (titrated, usually from 114 µM), hits mostly inhibitors; also: nearly all actives have a fitted effect of over 50% in size
Hits are given with their value; . = inactive; ? = inconclusive; / = not tested or not shown; ! = not confirmed by another sample; [ ] = dose if it differs, or a comment. In the library only some 10% were active in any assay of this set; here they are far more common. Unless noted, calls follow the shape of the dose curve; as a rule, active = well fitted inhibition curve with a large enough effect; inconclusive = small, poorly fitted or top-dose-only effect; inactive = no such curve, though single readings can be large or run the other way.

SMILES | Six1-Eya2 inh | BAZ2B block | CtBP-E1A inh | HP1b chromo inh | G9a inh | JMJD2A Tudor inh
COc1ccc(C2CC(=O)c3c(O)cc(O)cc3O2)cc1O (stereo not drawn) | . | / | . | . | / | .
CC1CCC(C(C)C)C(OC(=O)C2=C3c4ccccc4S(=O)(=O)N3CC2)C1 (stereo not drawn) | . | . | . | . | 25µM | .
CCCOc1ccc(CNC(=O)c2ccc3c(c2)N(Cc2ccccc2)CCS3)cc1 | / | . | / | . | . | .
NC(=O)CC(c1ccccc1)c1ccco1 (stereo not drawn) | . | . | . | . | . | .
CCCCn1c(=O)c(-[n+]2ccccc2)c([O-])c2ccccc21 | . | ? | . | . | 8.9µM | .
CCOc1ccc(Nc2nc(N)c([N+](=O)[O-])c(N3CCN(C)CC3)n2)cc1 | . | ? | . | . | 79.4µM | .
CCc1ccc(-c2nc(CSCC(=O)NCc3ccc(C)cc3)c(C)o2)cc1 | / | . | / | . | . | .
O=C(/C=C/c1ccccc1[N+](=O)[O-])c1ccc(F)cc1 | . | . | . | . | 39.8µM | .
Cc1ccc2nc(C)cc(N/N=C/c3ccccc3O)c2c1 | . | . | / | . | . | .
CC1CCN(S(=O)(=O)c2ccc(NC(=O)Cc3cccs3)cc2)CC1 | . | ? | . | . | ? | 50µM
Cc1nc(C)c(-c2csc(Nc3cccc(O)c3)n2)s1 | . | ? | . | . | 50µM | .
CCC(C)c1ccc(NC(=O)CN(C)CC(=O)Nc2cccc(OC)c2)cc1 (stereo not drawn) | . | 50µM | / | . | 50µM | .
Cc1ccc(C(C)C)c(OCc2ccc(C(=O)Nc3ccc(S(N)(=O)=O)cc3C)o2)c1 | / | . | / | . | ? | ?
CC(C)c1nn2c(=O)cc(COC(=O)c3ccc(NC(=O)COc4ccccc4)cc3)nc2s1 | / | . | / | . | . | .
Nc1nc(Nc2ccccc2)nc2c1ncn2[C@@H]1O[C@H](CO)[C@H](O)[C@H]1O | / | / | / | / | .[12.7 µM] | /
O=C(Cn1nc2c(cc1=O)CCCC2)NCc1ccccc1 | / | . | / | . | . | .
CCc1nn2c(=O)cc(NC3CNC3)nc2s1 | / | / | / | / | / | .
Cc1ccc(CNC(=O)CN2CCN(Cc3ccc(F)cc3)C2=O)cc1 | / | . | / | . | . | .
Cc1ccc(-n2cc(-c3ccccc3)[nH]c2=O)cc1F | . | . | . | . | ? | .
C=CCOc1cccc(C2C(C(=O)c3ccco3)=C(O)C(=O)N2CCN2CCOCC2)c1 (stereo not drawn) | . | ? | . | . | .[12.7 µM] | ?
CCOC(=O)c1c(NC(=O)COc2cccc(C)c2C)sc(C(C)=O)c1C | / | . | / | . | . | .
O=C(Nc1ccccc1F)C1CCCN(S(=O)(=O)c2ccccc2)C1 (stereo not drawn) | . | . | . | . | . | 13µM
CCC(C)Nc1nc(N)c([N+](=O)[O-])c(NCc2ccccc2)n1 (stereo not drawn) | . | ? | / | ? | . | 56.2µM
Cc1ccc(NC(=O)Cn2c(O)c(N=NC(N)=S)c3ccccc32)cc1 | . | . | . | . | . | .
COc1cccc(-c2nc(CS(=O)(=O)CC(=O)NCCc3ccc(Cl)cc3)c(C)o2)c1 | / | . | / | . | . | .
SMILES | Six1-Eya2 inh | BAZ2B block | CtBP-E1A inh | HP1b chromo inh | G9a inh | JMJD2A Tudor inh
CCc1ccc(N2C(=O)CS(=O)(=O)C23C(=O)N(Cc2ccccc2F)c2ccccc23)cc1 (stereo not drawn) | / | . | / | . | . | .
CSC1=N/C(=C\c2ccc(C)o2)C(=O)S1 | . | 44.7µM | . | . | 12.6µM | ?
COc1cc(/C=C2\SC(=S)N(CCC(=O)NCCc3ccccc3)C2=O)cc(OC)c1OC | . | . | . | . | . | .
NC(=S)NCCC[C@H](N)C(=O)O | / | / | / | / | 1.7µM! | /
O=C(Nc1ccccc1)Nc1ccc2nnsc2c1 | . | . | . | . | . | 79µM
O=C(Nc1cnc(N2CCN(c3ccccc3)CC2)c(C(=O)O)c1)c1cccs1 | / | 50.1µM | / | . | ? | 79.4µM
CCC(C)NC(=O)Cn1c(=O)n(-c2cc(OC)cc(OC)c2)c(=O)c2ccccc21 (stereo not drawn) | / | . | / | . | . | .
CCOc1ccc(NC(=O)CSc2nc3c(oc4ccccc43)c(=O)n2CCOC)cc1 | / | . | / | . | . | .
O=C(c1ccco1)N(CCC(c1ccccc1)c1ccco1)Cc1ccco1 (stereo not drawn) | ? | 28µM | . | ? | ? | 22µM
O=C(c1cccc(NS(=O)(=O)c2ccc(Br)cc2)c1)N1CCN(c2ccccc2O)CC1 | . | . | . | . | 50µM | .
O=C(/C=C/c1ccco1)c1cccc([N+](=O)[O-])c1 | ? | / | . | ? | / | 35µM
Cc1ccc(N2CCN(C(=O)Cn3ncc4c([nH]c5ccc(C)cc54)c3=O)CC2)c(C)c1 | / | . | / | . | . | .
CN(c1ccccc1)S(=O)(=O)c1ccc(C(=O)Nc2nnc(C3=COCCO3)o2)cc1 | . | 79µM | . | . | 35µM | .
Cc1ccccc1NC(=O)Cn1c(O)c(N=NC(=O)c2ccccc2O)c2ccccc21 | . | 63.1µM | . | . | ? | .
CC(=O)N1CCCc2cc(S(=O)(=O)N3CCC(C(=O)NCc4ccccc4Cl)CC3)ccc21 | / | . | / | . | . | .
COc1cc2c(cc1OC)-c1cc(Nc3ccc(F)cc3)nc(=O)n1CC2 | ? | . | / | . | . | .
O=C(O)C1Oc2cc3ccccc3cc2O1 | . | . | . | ? | 45µM | ?
NS(=O)(=O)c1ccc(CCNC(=O)CNCCc2ccc(C(F)(F)F)cc2)cc1 | . | 50µM | / | . | . | 18µM
O=C(Nc1ccccc1)Nc1nc(Nc2cc(F)cc(F)c2)nc(NC2CCCC2)n1 | / | / | / | / | / | .
Cc1ccc2sc(NNC(=O)C3COc4ccccc4O3)nc2c1C (stereo not drawn) | . | ? | . | . | 31.6µM | ?
Cn1c(=O)n(C)c2cc(N3CCCCC3)c(NC(=O)c3ccc(C(C)(C)C)cc3)cc21 | / | . | / | . | ? | .
COc1cc(/C=N/NC(=O)C23CC4CC(CC(C4)C2)C3)cc(Br)c1O | . | . | . | . | ? | .
CCCCN(CCCC)C1=C(C(=O)c2ccccc2)N(C)S(=O)(=O)c2ccccc21 | / | . | / | . | ? | .
